Rv3671c inh: inhibitors of M. tuberculosis serine protease Rv3671c. 0.048% of 320,000 active. P9WHR9. inhibition, % at 5.96 µM; in the data active = inhibition above about 38%;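 note: extracellular domain of Rv3671c used as enzyme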
RecA splice inh: Mtb RecA intein splicing inhibition; cell-free RecA intein splicing, fluorescence; inhibition, % (no concentration beside the values); 0.75% of 290,000 active; AID 2221; in the data active = inhibition above about 30%; inconclusive = no clear call, values can overlap the other calls
SSB-PriA inh: blocks PriA binding to SSB C-terminal tail. AlphaScreen SSBct-PriA binding, biotinylated peptide. inhibition, % at 33 µM. 0.6% of 430,000 active. AID 1272365; in the data active = inhibition mostly above about 37%, no sharp cut-off; inactive = mostly below about 20%
Mtb bLac sens: beta-lactam sensitization of Mtb H37Rv | inhibition, % at 25 µM | 0.27% of 330,000 active | M. tuberculosis H37Rv growth with meropenem, percent inhibition | AID 434955;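 note: growth measured after seven days incubation then overnight dye step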
Mtb UGM inh: Mtb UDP-galactopyranose mutase inhibition. purified UGM, fluorescence polarization probe displacement. inhibition, % at 10 µM. 0.06% of 320,000 active. AID 504406; in the data active = inhibition above about 10%, passing the limit was not always enough; inconclusive = no clear call, values can overlap the other calls
Target sequence (P9WIQ1 whole entry, looked up): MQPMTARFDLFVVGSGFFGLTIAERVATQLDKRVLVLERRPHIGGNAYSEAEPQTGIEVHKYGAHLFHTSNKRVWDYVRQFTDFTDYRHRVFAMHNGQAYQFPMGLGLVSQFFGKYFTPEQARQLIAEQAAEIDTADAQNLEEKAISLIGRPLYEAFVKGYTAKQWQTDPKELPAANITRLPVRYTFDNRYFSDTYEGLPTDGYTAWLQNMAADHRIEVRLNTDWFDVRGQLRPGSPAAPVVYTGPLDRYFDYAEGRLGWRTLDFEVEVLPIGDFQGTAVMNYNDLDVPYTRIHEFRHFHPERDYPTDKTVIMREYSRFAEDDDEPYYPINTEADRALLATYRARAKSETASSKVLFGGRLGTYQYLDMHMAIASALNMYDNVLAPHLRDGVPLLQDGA
GFP chromophore: counter-screen: blocks GFP chromophore formation | shares compounds with RecA splice inh | cell-free GFP chromophore formation, fluorescence | EC50, µM | 83% of 2,100 active
Of the large screens only hits and unclear results are named; the others gave an inactive call (follow-up assays come after a bar, where shown). Only some compounds are listed: those with a hit (about 1.1% of all), similar ones and a draw of the others. Unless noted, the rule behind the calls is not given here.

Cc1nc2c(ccc3nc(NC(=O)c4ccc(S(=O)(=O)N(C)C5CCCCC5)cc4)sc32)s1	none (no result: Rv3671c inh, RecA splice inh, Mtb bLac sens, Mtb UGM inh)
CCOC(=O)c1c(NC(C)=O)sc2c1CCC(C=NCCCN(CC)CC)=C2Sc1ccccc1	RecA splice inh 60.9 | GFP chromophore 0.372
CCc1ccc(S(=O)(=O)/N=C2\C=C(Nc3cccc(C(=O)O)c3)C(=O)c3ccccc32)cc1	RecA splice inh 94.9 (no result: SSB-PriA inh) | GFP chromophore 0.419
COc1cccc(C(=O)N(CCCn2ccnc2)c2nc3ccc(C)cc3s2)c1OC	none (no result: Rv3671c inh, RecA splice inh, Mtb bLac sens, Mtb UGM inh)
O=C(c1ccccc1)c1c[nH]cc1-c1ccccc1	none
Cc1ccccc1N(Cc1cc(=O)[nH]c2ccccc12)C(=O)C(C)C	none
CC1=NN(c2ccccc2)C(=O)/C1=C\c1cn(CCC#N)nc1-c1ccc(Cl)cc1	RecA splice inh 37.3 | GFP chromophore 10.3
CN(CCc1cnn(C)c1)C(=O)C1CCC(=O)N(CC2CCCCC2)C1 (stereo unspecified)	RecA splice inh 46 | GFP chromophore inactive
CSc1nnc(NC(=O)C23CC4CC(CC(C4)C2)C3)s1	none | GFP chromophore inactive
O=C1c2cc(F)ccc2-n2c1nc1ccccc1c2=O	RecA splice inh 94, Mtb bLac sens inconclusive | GFP chromophore inactive
NS(=O)(=O)c1ccc(NC2=CC(=O)C(=O)c3ccccc32)cc1	RecA splice inh 92 | GFP chromophore 2.6
COc1ccc(C=NNc2cn[nH]c(=O)c2Cl)cc1	none (no result: Rv3671c inh, RecA splice inh, Mtb bLac sens, Mtb UGM inh)
C(=NNC(=Nc1ccccc1)c1ccccn1)c1ccccn1	none (no result: Rv3671c inh, RecA splice inh, Mtb bLac sens, Mtb UGM inh)
O=C(Cn1ccc2ccccc21)NCc1cccnc1-c1ccsc1	none (no result: Rv3671c inh, RecA splice inh, Mtb bLac sens, Mtb UGM inh)
CCC(=O)Nc1ccc(S(=O)(=O)N(CCc2cccs2)Cc2ccco2)c(C)c1	none (no result: Rv3671c inh, RecA splice inh, Mtb bLac sens, Mtb UGM inh)
O=C(CNC(=O)c1ccccc1)N/N=C/c1ccc([N+](=O)[O-])o1	RecA splice inh 57.5 (no result: SSB-PriA inh) | GFP chromophore inactive
O=C1Cc2ccccc2C(=O)N1CCc1ccccc1	RecA splice inh 92 | GFP chromophore 5.5
Cn1ccnc1Sc1cc(NCCCO)c([N+](=O)[O-])c2nonc12	RecA splice inh 66.9 | GFP chromophore 14.2
COc1ccc(NC2=C(NCCO)C(=O)c3ccccc3C2=O)cc1	RecA splice inh 56.0 | GFP chromophore 31
Cc1nn(-c2cccc(Cl)c2)c2c1C(c1ccncc1)C(C#N)=C(N)O2 (stereo unspecified)	RecA splice inh 57.1 | GFP chromophore 23
COC1=C(Nc2ccc(OC)cc2)C(=O)c2ccccc2C1=O	none
Cc1ccc(S(=O)(=O)N(C(=O)c2ccncc2)c2ccc(OC(=O)c3ccncc3)c3ccccc23)c(C)c1	RecA splice inh 98 | GFP chromophore inactive
Clc1cccc(-c2ccccn2)n1	none (no result: Rv3671c inh, RecA splice inh, Mtb bLac sens, Mtb UGM inh)
O=[N+]([O-])c1c(NCCCO)cc(SCc2ccco2)c2nonc12	RecA splice inh 64.5 | GFP chromophore 26.8
CCc1ccc(S(=O)(=O)/N=C2\C=CC(=O)c3ccccc32)cc1	RecA splice inh 93.4 (no result: SSB-PriA inh) | GFP chromophore 1.66
O=C(c1ccco1)N1CCN(CCCCN2C(=O)c3ccccc3C2=O)CC1	none
CCc1c(C)nc(-n2nc(C)cc2NC(=O)c2ccccc2SC)[nH]c1=O	none (no result: Rv3671c inh, RecA splice inh, Mtb bLac sens, Mtb UGM inh)
O=C1C(Cl)=C(Nc2ccc(O)cc2)C(=O)c2ccccc21	RecA splice inh 94.5 | GFP chromophore 2.5
COc1ccc(CCC(=O)Nc2cc(C)nn2-c2nc3c(cnn3-c3cccc(C)c3C)c(=O)[nH]2)cc1	none (no result: Rv3671c inh, RecA splice inh, Mtb bLac sens, Mtb UGM inh)
Cc1ccc(NC(=O)c2sc3ncnc(N4CCN(c5ccccn5)CC4)c3c2C)c(C)c1	RecA splice inh 73 | GFP chromophore inactive
CC(=O)Nc1ccc(SCCCC(=O)N2CCN(C(=O)c3ccco3)CC2)nn1	none (no result: Rv3671c inh, RecA splice inh, Mtb bLac sens, Mtb UGM inh)
Cc1cc(C)c(S(=O)(=O)/N=C2\C=C(Nc3ccc(C(=O)O)cc3)C(=O)c3ccccc32)c(C)c1	RecA splice inh 95.8 (no result: SSB-PriA inh) | GFP chromophore 0.871
Cc1nc(C)c(C(=O)NC2CCC(Oc3ccccn3)CC2)s1 (stereo unspecified)	none (no result: Rv3671c inh, RecA splice inh, Mtb bLac sens, Mtb UGM inh)
Cc1cc(C(c2ccc(C)o2)c2ccc(C)o2)c(O)c([N+](=O)[O-])c1	none
Cc1n[nH]c(C)c1CCN(C)C(=O)C1CCC(=O)N(CC2CCCCC2)C1 (stereo unspecified)	Mtb bLac sens inconclusive (no result: RecA splice inh)
O=C(Nc1nnc(-c2ccno2)o1)C1COc2ccccc2O1 (stereo unspecified)	none (no result: Rv3671c inh, RecA splice inh, Mtb bLac sens, Mtb UGM inh)
CSCCC1C(C#N)=C(N)Oc2n[nH]c(-c3cccs3)c21 (stereo unspecified)	RecA splice inh 85 | GFP chromophore 9.1
Cc1ccc(NC2=CC(=O)C(=O)c3ccccc32)cc1	RecA splice inh 54 | GFP chromophore 1.2

Screens deposited in PubChem by several laboratories.
